The record followed here is PubChem BioAssay AID588397 (National Center for Advancing Translational Sciences (NCATS), 2011).

Each structure is given as a SMILES string. In all, about 1,300 compounds went through this assay and about 1,000 (77%) were called active. Inconclusive results (about 7%) are left out. Calls follow the shape of the dose curve; as a rule, active = well fitted inhibition curve with a large enough effect; inconclusive = small, poorly fitted or top-dose-only effect; inactive = no such curve, though single readings can be large or run the other way. So high a share suggests a set chosen from earlier hits. Some of the results follow.
Potency is read from the fitted curve at half-maximal effect.

The experiment can be described thus: qHTS of small molecules that selectively kill Giardia lamblia: Hit Validation.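 Also: viability measured as ATP content by luminescence so killing lowers signal; nearly all actives have a fitted effect of over 65% in size.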 The following applies: Giardia lamblia trophozoite viability, dose-response; series mostly up to 38.3 µM. An excerpt: Giardia lamblia is a human pathogen afflicting impoverished nations, and the most common cause of outbreaks of diarrhea in the United States. Giardia has been classified by the CDC as a category B bioterrorism organism. The favored anti giardiasis drugs in the US are metronidazole or tinidazole, compounds that have undesirable side effects. Moreover, increasing resistance to drug regimes and recurrence are a concern. It is thus clear that alternative drug treatments are needed.
In a collaboration between the University of Maryland, College Park and the NIH Chemical Genomics Center, a bioluminescence Giardia viability assay based on the trophozoites' ATP content was developed. This assay is suitable for high throughput screening, and miniaturized the assay for compound screening in 1536-well plates. The goal of the project is to screen the Molecular Libraries Small Molecule Repository (MLSMR) for compounds that selectively kill Giardia trophozoites.
NIH Chemical Genomics Center [NCGC]
NIH Molecular Libraries Probe Centers Network [MLPCN]
Assay Submitter (PI): Osnat Herzberg, University of Maryland, College Park, MD.
1. Dispense 2 ul/well media
2. Dispense 23 nl/well compounds
3. Dispense 4 ul/well Giardia trophozoites at a concentration of 100 cells/well
4. Incubate 48 hrs at 37 deg C anaerobically
5. Dispense 4 ul/well ATPLite 1-Step Luminescence assay kit
6. Incubate 15-30 min at room temperature
7. Read luminescence signal on ViewLux plate reader
(In qHTS, concentration-response curves come from the screen itself.)
In the case of `Cc1csc(NC(=O)CSc2nc3[nH]c(=O)cc(O)c3s2)n1`, the Potency was 1.03 µM (active). For `O=C(CSc1ccsc1[N+](=O)[O-])NCCc1ccc(Cl)cc1`, the Potency is 1.3 µM (active). The same measure for `CC(NC(=O)c1ccc([N+](=O)[O-])o1)C1CC2CCC1C2` (centres undefined): 1.45 µM (active).

For `O=C(Cc1ccc(Cl)cc1)Nc1ncc([N+](=O)[O-])s1`, the Potency is 0.818 µM (active). Next, `Cc1cc([N+](=O)[O-])nn1Cc1noc(C(=O)NCc2ccc3c(c2)OCO3)n1`: “inactive”. In the case of `CC(=O)O[C@]1(C(C)=O)CCC2C3CCC4=C/C(=N/OCC(=O)O)CC[C@]4(C)C3CC[C@@]21C` (some centres undefined), the Potency entry is “inactive”.

`COc1ccc(C(=O)NC2CCN(S(=O)(=O)c3ccc(F)cc3)CC2)cc1`: the Potency entry is “inactive”. Consider `COc1ccc2c(c1)[n+](=O)c(C(C)=O)c(C)n2[O-]`, for which the Potency is 4.1 µM (active).

Regarding `CCS(=O)(=O)CCn1c([N+](=O)[O-])cnc1C`, the Potency is 0.918 µM (active). Next, `CCOC(=O)c1ccc(NS(C)(=O)=O)cc1`: “inactive”.

For the molecule `O=C(Nc1ccc(-c2cn3ccccc3n2)cc1)c1ccco1`, the Potency is 8.18 µM (active). On to `Cc1cnc([N+](=O)[O-])n1CCOC(=O)NC(=O)c1ccc(C(F)(F)F)cc1`, for which the Potency was 0.259 µM (active). Next, `Cc1ccc(OCC(=O)N/N=C/c2ccc([N+](=O)[O-])o2)cc1`: 0.729 µM (active); `COc1ccc(NC(=O)CCCn2nc(C)c3c(C)n(-c4ccccc4)nc3c2=O)cc1OC`: “inactive”. As to `Cn1c(-c2ccc(C(=O)c3ccccc3)s2)nc2ccccc21`, the Potency was 3.26 µM (active).

Regarding `Cc1ccc(CC(=O)Nc2ncc([N+](=O)[O-])s2)cc1`, the Potency was 0.13 µM (active). The same measure for `CN(C(=O)c1cccc(NC(=O)Cc2ccc(NC(=O)C3CCN(C(=O)c4ccccc4)CC3)cc2)c1)C1CC1`: “inactive”. With `CCn1c(=NC(=O)c2cccc(N3C(=O)CCC3=O)c2)sc2c(OC)ccc(OC)c21`, the Potency is 2.31 µM (active).

For the molecule `O=C(c1ccco1)N1CCN(Cc2cc(=O)c(OCc3ccc([N+](=O)[O-])cc3)co2)CC1`, the Potency was 0.183 µM (active). The same measure for `N/C(=N/OC(=O)c1ccccc1Cl)c1ncc([N+](=O)[O-])s1`: 1.63 µM (active).

For the molecule `CC(C)CC(=O)Nc1ncc([N+](=O)[O-])s1`, the Potency is 0.206 µM (active). As for `CN(Cc1ccccc1)C(=O)c1ccc(NC(=O)Cc2cccc(NC(=O)C3CCN(C(=O)C4CC4)CC3)c2)cc1`, the Potency result was “inactive”. Turning to `O=C(Cc1csc(Nc2nc(=S)[nH]c3ccccc23)n1)NCCCN1CCN(c2ccccc2F)CC1`, the Potency was 14.5 µM (active). Consider `Cc1ccc(NC(=O)Cn2cnc([N+](=O)[O-])c2)cc1C`, for which the Potency is 8.18 µM (active).

As to `O=[N+]([O-])c1ccc(/C=C/C2=NN(c3ccccc3)C(c3ccco3)C2)o1` (centres undefined), the Potency is 0.115 µM (active). Next, `O=C(Nc1ncc([N+](=O)[O-])s1)c1cccc([N+](=O)[O-])c1`: 0.29 µM (active); `O=C(NCc1ccccc1CN1CCCC1)c1cccc(S(=O)(=O)N2CCCC2)c1`: “inactive”; `CC(=O)Nc1nc(-c2cc([N+](=O)[O-])cs2)cs1`: 1.16 µM (active). Turning to `COc1cc(SC)ccc1C(=O)Nc1nc2ccccc2[nH]1`, the Potency is 0.146 µM (active). As to `O=S(=O)(Nc1cc(Sc2cccc3cccnc23)c(O)c2ccccc12)c1ccc(F)cc1`, the Potency is 11.6 µM (active). Next, `O=C(NC1CCS(=O)(=O)C1)c1ccc(N2CCCCC2)c([N+](=O)[O-])c1` (centres undefined): 2.31 µM (active); `CCCC/C=C/C(NC(=O)c1ccc(C(=O)OC)cc1)c1ccccc1` (centres undefined): “inactive”; `O=C(Nc1ccc(S(=O)(=O)N2CCOCC2)cc1)c1ccc([N+](=O)[O-])o1`: 1.45 µM (active). Turning to `COc1ccc(NS(=O)(=O)c2ccc3oc4ccccc4c3c2)cn1`, the Potency result is “inactive”.

Consider `[O-][n+]1c2cc(C(F)(F)F)ccc2c2n1CCN=C2c1ccc(Cl)cc1`, for which the Potency is 0.41 µM (active).

For the molecule `N#CC1C=Cc2c(ccc3ccccc23)N1C(=O)c1ccccc1` (centres undefined), the Potency was 1.63 µM (active). Next, `CCCSc1nc2c(cnn2-c2ccc(C)c(C)c2)c(=O)[nH]1`: “inactive”.

Regarding `O=C(COc1ccccc1)N=C1SC2CS(=O)(=O)CC2N1c1ccccc1F` (centres undefined), the Potency entry was “inactive”.

With `O=[N+]([O-])c1ccc2nc(-c3ccc(OC(F)F)cc3)cn2c1`, the Potency is 2.31 µM (active). The same measure for `O=c1sc(N2CCN(c3ccc(F)cc3)CC2)nc2ccsc12`: “inactive”; for `O=C(CCc1ccccc1)Nc1ncc([N+](=O)[O-])s1`: 0.23 µM (active); for `CCOC(=O)N1CCN(C(=O)c2cc(-c3ccc(OCC)cc3)nc3ccccc23)CC1`: 2.9 µM (active). The same measure for `O=c1c2ccccc2nc(/C=C/c2ccc([N+](=O)[O-])o2)n1CCCO`: 0.579 µM (active). With `CCS(=O)(=O)Nc1cccc(C2=NN(S(=O)(=O)c3ccc(C)cc3)C(c3ccco3)C2)c1` (centres undefined), the Potency result is “inactive”.

Turning to `O=C(Nc1cccc(S(=O)(=O)N2CCCCC2)c1)c1ccc([N+](=O)[O-])o1`, the Potency was 0.729 µM (active).

In the case of `O=C1c2ccccc2C(=O)C1c1cc2ccccc2cn1`, the Potency was 1.45 µM (active). In the case of `CCOC(=O)N1C(C)CN(/[N+]([O-])=N/Oc2ccc([N+](=O)[O-])cc2[N+](=O)[O-])CC1C` (centres undefined), the Potency was 5.79 µM (active). Next, `O=C(Nc1cccc2ncccc12)c1ccc([N+](=O)[O-])o1`: 0.918 µM (active); `O=[n+]1c2c(n([O-])c3cc(Cl)ccc31)CCCC2`: 4.6 µM (active); `Nc1ccc(/C=C/c2nccc3ccccc23)cc1`: 3.26 µM (active). Take `CN(C(=O)c1ccc(N2CCCCC2)c([N+](=O)[O-])c1)C1CCS(=O)(=O)C1` (centres undefined): the Potency is 4.1 µM (active). On to `CCOCCOc1nc2c(c(=O)n(C)c(=O)n2C)n1Cc1ccc(C)cc1`, for which the Potency entry was “inactive”.

On to `Cc1[nH]c2ccccc2c1C(=O)C(C)OC(=O)c1ccc([N+](=O)[O-])o1` (centres undefined), for which the Potency was 1.83 µM (active). The same measure for `CCC(=O)N1CCN(c2ccc(NC(=O)c3ccc([N+](=O)[O-])o3)cc2)CC1`: 0.918 µM (active). For the molecule `O=C(N/N=C/c1ccc([N+](=O)[O-])o1)c1ccccc1-n1cccc1`, the Potency is 1.16 µM (active). The same measure for `CCN(C(=O)C1CCN(S(=O)(=O)c2ccc3c(c2)oc(=O)n3C)CC1)c1cccc(C)c1`: “inactive”; for `O=C(N/N=C/c1ccc([N+](=O)[O-])o1)C(O)c1ccccc1` (centres undefined): 4.1 µM (active); for `CCN(CC)CC(=O)Nc1c(C)cccc1C`: “inactive”.

As for `Cc1ccc(CCN=c2c([N+](=O)[O-])nn(-c3ccccc3)n2O)cc1`, the Potency is 7.29 µM (active). Next, `O=C(COc1cccnc1[N+](=O)[O-])Nc1ccc2c(c1)OC(F)(F)O2`: 5.79 µM (active); `N#Cc1c(Nc2ccccc2)[n+]([O-])c2ccc(Cl)cc2[n+]1[O-]`: 1.63 µM (active); `O=[N+]([O-])c1ccc(O/N=[N+](\[O-])N2CCCCC2)c([N+](=O)[O-])c1`: 5.16 µM (active). On to `CS(=O)(=O)N1CCN(c2ccc(NC(=O)c3ccc([N+](=O)[O-])o3)cc2)CC1`, for which the Potency was 0.579 µM (active). The same measure for `Cc1cc(N)ccc1N=Nc1c(C)n(C)n(-c2ccccc2)c1=O`: 0.729 µM (active); for `O=[N+]([O-])c1ccc2nc(CO)[nH]c2c1`: 2.31 µM (active). For the molecule `CC(=O)CSc1ccc(-c2nc3ccccc3[nH]2)cn1`, the Potency was 1.45 µM (active). Regarding `O=[N+]([O-])c1ccc(CN2CCN(c3ccc(Cl)cc3)CC2)o1`, the Potency is 0.729 µM (active). The same measure for `O=C1c2cc(F)ccc2-n2c1nc1ccccc1c2=O`: 1.83 µM (active); for `COc1cccc(NC2c3ccccc3C(=O)N2Cc2ccco2)c1` (centres undefined): “inactive”; for `O=[n+]1c2c(n([O-])c3cc(Br)ccc31)CCC2`: 2.31 µM (active). For the molecule `Cc1ccc(S(=O)(=O)N2[C@@H](c3ccc(F)cc3)C(C(=O)O)=CC[C@H]2c2ccc3c(c2)OCO3)cc1`, the Potency result was “inactive”. Take `O=C(Nc1nc2c(F)cccc2s1)c1ccc([N+](=O)[O-])o1`: the Potency was 1.03 µM (active). Next, `c1ccc(-c2cn3nc(-c4ccccc4)sc3n2)cc1`: 0.918 µM (active); `CC(C)(C)c1cc(C(=O)N/N=C/c2ccncc2)n[nH]1`: “inactive”.

As to `CCOC(=O)Cc1csc(NC(=S)NC(=O)c2ccc(C)cc2)n1`, the Potency is 7.29 µM (active). Next, `O=C1C(c2ccncc2)=C(O)c2ccccc21`: 9.18 µM (active); `CN1C2=CC=CC=CC2=[N+](C)C12C([N+](=O)[O-])=CC(=[N+]([O-])[O-])C=C2[N+](=O)[O-]` (centres undefined): 0.206 µM (active). With `COc1cc(C(=S)N2CCOCC2)ccc1OC(=O)/C=C/c1ccco1`, the Potency entry is “inactive”.

Consider `O=c1cc[nH]c2ccc([N+](=O)[O-])cc12`, for which the Potency was 4.1 µM (active). As for `O=c1[nH]cnc2ccc([N+](=O)[O-])cc12`, the Potency is 1.63 µM (active).

Turning to `CCn1nnc(NC(=O)c2ccc(C(C)(C)C)cc2)n1`, the Potency is 7.29 µM (active). The same measure for `CCOC(=O)N/N=C\c1ccc([N+](=O)[O-])s1`: 4.1 µM (active); for `Cc1nc(CS(=O)(=O)c2ccc(Cl)cc2)sc1C(=O)O`: “inactive”; for `N/C(=N\N=Cc1ccc2c(c1)OCO2)NN=Cc1ccc2c(c1)OCO2`: 4.1 µM (active). With `CCc1nn2c(=O)c(S(=O)(=O)Nc3ccc(Cl)cc3)c(C)nc2s1`, the Potency entry is “inactive”.

As for `C(=C\c1nccc2ccccc12)/c1ccc(N2CCOCC2)cc1`, the Potency was 2.31 µM (active).

Consider `CS/C(Nc1cc(Cl)ccc1Cl)=C(/C#N)C(=O)c1ccco1`, for which the Potency is 5.79 µM (active).

For the molecule `CCOC(=O)c1nnn(-c2ccc([N+](=O)[O-])cc2[N+](=O)[O-])c1C`, the Potency was 8.18 µM (active). The same measure for `CCCC(=O)N1CCN(c2ccc(NC(=O)c3ccc([N+](=O)[O-])o3)cc2)CC1`: 0.729 µM (active).
